E coli growth-1: reduces bacterial viability in AddAB counter-screen; E. coli V3065 growth, OD600 absorbance, 18 h; inhibition, % at 11.9 µM; hit rate 0.27% among 330,000; AID 449728;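 active = inhibition above the campaign's mean inhibition across all tested compounds plus 3 SD, cut at about 9.9% in these data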;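 also: uninfected addAB+ strain grown without phage in ampicillin broth; 0% = DMSO wells and 100% = ciprofloxacin 0.95 µg/ml wells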
AddAB inh: less growth of phage-infected E. coli with AddAB; E. coli expressing H. pylori AddAB, absorbance growth; inhibition, % at 11.9 µM; hit rate 0.29% among 330,000; AID 435030; in the data active = inhibition above about 12%;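 also: 0% = vehicle wells of infected cells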
Tat transport: inhibitors of E. coli Tat protein transport; E. coli MC4100 TorA-mCherry Tat export, fluorescence; inhibition, % at 10 µM; hit rate 0.036% among 340,000;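 active = mean replicate inhibition at least 50% and at least half of replicates individually reaching 50%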;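 also: exported cargo escapes ClpAP degradation while cytoplasmic cargo is degraded and loses fluorescence; 0% = median of neutral control wells and 100% = median of NaSCN control wells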
E coli growth-2: inhibitors of Escherichia coli growth | OD600, 23 h; active compounds read low | OD600 absorbance (test concentration not listed) | hit rate 0.21% among 330,000 | AID 1053175;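 active = OD600 absorbance below the run mean of sample wells minus 3.6 SD, in any replicate, cut at about 0.56 in these data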
phage Ecoli inh: E. coli growth loss with phage present. inhibition, % at 11.9 µM. hit rate 0.26% among 360,000. growth absorbance. AID 651602; in the data active = inhibition above about 11%
AddAB confirm: growth loss of T4-infected E. coli expressing H. pylori AddAB, confirmed; shares compounds with AddAB inh; E. coli V3065 expressing H. pylori AddAB, T4 phage, OD; T4 phage with gene 2 nonsense mutations; inhibition, % at 11.9 µM; hit rate 64% among 880;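 active = mean inhibition above a set limit taken from the earlier primary screen, cut at about 13% in these data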;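 also: higher means less bacterial growth since AddAB block lets phage replicate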
RecBCD counter: counter-screen: growth loss of RecBCD+ E. coli with mutant T4 phage; E. coli V66 + mutant T4 phage, OD growth; AID 488955; shares compounds with AddAB inh; inhibition, % at 11.9 µM; hit rate 73% among 880;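 active = mean inhibition above the mean of solvent-only control wells plus 3 SD, cut at about 4% in these data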;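 also: optical density read after an 18 h incubation at 37 °C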
Bact viability: counter-screen for AddAB inhibitors: inhibitors of bacterial viability | shares compounds with AddAB inh | absorbance (AddAB counterscreen) | inhibition, % at 11.9 µM | hit rate 35% among 880; in the data active = inhibition above about 25%
* = called active by the depositor; / = no result given. Only some compounds are listed: those with a hit (about 0.5% of all), similar ones and a draw of the others.

SMILES | E coli growth-1 | AddAB inh | Tat transport | E coli growth-2 | phage Ecoli inh | AddAB confirm | RecBCD counter | Bact viability
Cc1nn(-c2ccccc2)c(Cl)c1C=C(CC(=O)O)c1nc2ccccc2s1 | / | / | / | 0.67 | / | / | / | /
Cc1cccc(NC(=S)NNC(=O)c2ccc(O)cc2O)c1C | 3 | 3 | -1 | 0.71 | 5 | / | / | /
CCN(CC)c1ccc(N=Cc2ccc([N+](=O)[O-])o2)cc1 | 5 | 12 | -1 | 0.15* | 5 | / | / | /
CCCCOC(=O)C(C)Oc1ccc(=O)n(-c2ccccc2)n1 (configuration not stated) | 5 | 21* | -3 | 0.77 | 2 | 4 | 1 | -3
COc1ccc(NC(=O)N(C)CC2Oc3ccc(NC(=O)NC4CCCCC4)cc3C(=O)N(C(C)CO)CC2C)cc1 (configuration not stated) | / | / | / | 0.71 | / | / | / | /
COc1ccc(OCCCC(=O)ON=C(N)c2ccccc2C)cc1 | -1 | -1 | -5 | 0.7 | 2 | / | / | /
C=CC1c2c(F)cccc2N(S(=O)(=O)c2ccc(C)cc2)C(c2ccc(C(=O)OC)cc2)C1(C#N)C#N (configuration not stated) | / | / | / | 0.73 | / | / | / | /
Cn1cnc(Sc2ncnc3nc[nH]c23)c1[N+](=O)[O-] | 17* | 26* | 6 | / | 11 | 53* | 10* | 33*
CCn1cc(C(=O)O)c(=O)c2cc(F)c(N3CCN(S(=O)(=O)c4ccc5c(c4)OCCO5)CC3)cc21 | 48* | 94* | -6 | 0.083* | 7 | 101* | 13* | 99*
COc1ccc(-c2nnc(NC(=O)c3ccc(F)cc3)o2)cc1 | 5 | 15* | 7 | 0.55 | 4 | 17* | 12* | 5
CC(=O)NCc1ccc(C(=O)CCl)cc1 | 0 | 0 | -20 | 0.51* | 0 | / | / | /
COc1ccc(NC(=O)Cn2cc(C(C)=O)c3ccccc32)cc1 | 14* | 16* | -1 | 0.68 | 10 | 9 | 12* | 11
O=C(NCc1ccccc1)c1cc(S(=O)(=O)N2CCCCC2)ccc1N1CCOCC1 | 3 | 0 | -3 | 0.44* | 2 | / | / | /
CCN(Cc1ccccc1)c1ccc(/C=N/N2CCOCC2)cc1 | 2 | -1 | -6 | / | 3 | / | / | /
Nc1nc(=S)c2ncn(C3CCCCC3)c2[nH]1 | / | / | -8 | 0.68 | 2 | / | / | /
O=C(N/N=C/C(Br)=C\c1ccccc1)c1ccc2nc[nH]c2c1 | 0 | 12* | 9 | / | 5 | 1 | 2 | -2
CC(C)C(=O)N1CCN(c2ccc(NC(=O)c3ccc([N+](=O)[O-])o3)cc2)CC1 | 6 | 13* | -2 | 0.69 | 4 | 29* | 3 | 8
O=C(NN=Cc1ccc([N+](=O)[O-])o1)C(O)c1ccccc1 (configuration not stated) | / | / | / | 0.44* | / | / | / | /
COC1C=COC2(C)Oc3c(C)c(O)c4c(O)c(c(CN5CCN(C)CC5)c(O)c4c3C2=O)NC(=O)C(C)=CC=CC(C)C(O)C(C)C(O)C(C)C(OC(C)=O)C1C (configuration not stated) | / | / | 8 | / | 1 | / | / | /
Cc1cc(/C=N/NC(=O)c2ccccc2F)c(C)n1-c1ccccc1 | -1 | 131* | 1 | / | 4 | 1 | 2 | 0
O=C(NN=Cc1ccc([N+](=O)[O-])o1)C1CC1 | / | / | / | 0.065* | / | / | / | /
CCC[C@@H](CN1CCC[C@H]1CN1C(N)=NC[C@@H]1Cc1ccccc1)N1C[C@@H]([C@H](C)CC)N(CCCC2CCCC2)C1=N | 22* | 26* | 96* | / | / | 14* | 13* | 11
Cc1ccc(C=NNC(=O)c2ccc(Cn3cc(Br)c([N+](=O)[O-])n3)o2)o1 | / | / | / | 0.67 | / | / | / | /
O=c1c(O)c(-c2cc(O)c(O)c(O)c2)oc2cc(O)cc(O)c12 | 10* | 11 | 9 | / | 10 | / | / | /
Cc1noc(NS(=O)(=O)c2ccc(N/C=C\C(=O)c3ccncc3)cc2)c1C | 4 | 10 | 5 | 0.69 | 3 | / | / | /
SMILES | E coli growth-1 | AddAB inh | Tat transport | E coli growth-2 | phage Ecoli inh | AddAB confirm | RecBCD counter | Bact viability
Cc1ccc(NC(=O)CCNC(=O)c2ccco2)cc1 | 5 | 15* | -16 | 0.69 | 1 | 6 | 4 | 8
CC(C)Cc1nnc(NC(=O)CCN2C(=O)c3ccccc3C2=O)s1 | 27* | 68* | -5 | 0.72 | 1 | / | / | /
COc1cc(C2OCC3C(c4ccc5c(c4)OCO5)OCC23)ccc1O (configuration not stated) | / | / | / | 0.67 | / | / | / | /
N#Cc1ccc(-c2ccc(C3Nc4ccccc4C(=O)N3O)o2)cc1 (configuration not stated) | 6 | 8 | -7 | 0.69 | 8 | / | / | /
COc1ccc(C2C3C(=O)N(C(C)(C)C)C(=O)C3[C@]3(Cc4ccc(Cl)cc4)C(=O)N(c4ccc(C)cc4)C(=O)N23)cc1 (some centres not stated) | / | / | / | 0.74 | / | / | / | /
CC(C)CC(COc1ccccc1)N1CCN(C)CCC1=O (configuration not stated) | / | / | / | 0.65 | / | / | / | /
Cc1ccccc1COCC(CC(C)C)N1CCN(C(=O)c2cccc(C(F)(F)F)c2)CCC1=O (configuration not stated) | / | / | / | 0.7 | / | / | / | /
c1ccc(C2(CN3CCNCC3CC3CCCCC3)CC2)cc1 (configuration not stated) | / | / | / | 0.67 | / | / | / | /
COc1ccc(C2=NS(=O)(=O)N(C)C(C(=O)NCc3ccco3)=C2)cc1OC | -3 | -2 | -8 | 0.66 | 2 | / | / | /
C#CCOCCOCCOCCNc1nc(N2CCN(C(=O)CCCCCCCCCCNC(=O)Cn3cc(CC(C)O)nn3)CC2)nc(N2CCN(C(=O)CCCCCCCCCCNC(=O)C(C(C)O)n3cc(C)nn3)CC2)n1 (configuration not stated) | / | / | / | 0.72 | / | / | / | /
Cc1ccc(C2=NS(=O)(=O)N(C)C(C(=O)NCc3ccco3)=C2)cc1 | 6 | 26* | -10 | 0.72 | 3 | -2 | 1 | -1
Cn1nc([N+](=O)[O-])c(C(C#N)c2ccccn2)c(Cl)c1=O (configuration not stated) | 9 | 13* | 3 | 0.68 | 6 | 41* | 6.1* | 22
O=C(c1ccccc1)c1c2c(cc3sc4ccccc4[n+]13)-c1cccc3cccc-2c13 | 5 | 16* | 7 | 0.48* | 7 | 89* | 1 | 19
O=c1[nH]c(=O)n(C2OC(CO)C(O)C(O)C2O)cc1F (configuration not stated) | / | / | / | / | 4 | / | / | /
O=C(N/N=C\c1cccc(Cl)c1)c1ccc(Cn2cc(Br)c([N+](=O)[O-])n2)o1 | 26* | 29* | 2 | / | 8 | 29* | 4.2* | 22
